Compound activity (PubChem BioAssay)
Shown are actives, neighbours in structure and some others; about 2.9% of the full set was active somewhere.
CF NFkB inh = inhibitors of cystic fibrosis induced NF-kB | inhibition, % at 5 µM | 360,000 compounds, 0.86% hits | KKLEB NF-kB-GFP reporter, PAF-induced, GFP fluorescence overnight | AID 588850;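 active means at least 50% inhibition at 5 µM, scaled per plate between neutral and stimulator controls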;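 further: PAF is a Pseudomonas aeruginosa culture filtrate used as stimulus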
Shn3 inh set2 = reduces Shn3 3'UTR luciferase signal in osteoblasts. Clone20 osteoblast Shn3 3'UTR firefly luciferase, 24 h. inhibition, % at 12.5 µM. 360,000 compounds, 0.52% hits;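 active means mean inhibition of at least 75% with every replicate also reaching 75%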
KKLEB tox = counter-screen for CF NF-kB inhibitors: cytotoxicity | AID 602141 | KKLEB CF airway cells viability, ATPlite luminescence, overnight; active compounds read low; cells stimulated with P. aeruginosa culture filtrate | activity change (cytotoxicity), % at 5 µM | 360,000 compounds, 0.36% hits;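 active means corrected activity change at or below -50% at 5 µM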
Peg3 prom inh = Peg3 promoter activity inhibition. HeLa PEG-Prom luciferase reporter, luminescence, overnight. inhibition, % at 20 µM. 360,000 compounds, 1.7% hits;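 active means inhibition of at least 50% at 20 µM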
HIF-2a block = inhibitors of HIF-2a | inhibition, % at 18.8 µM | 360,000 compounds, 0.72% hits | 786-0 RCC cells HIF-2a reporter, luciferase luminescence, overnight;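 active means inhibition of the luminescence signal of 40% or more relative to plate controls, in a single-dose primary screen at 18.75 µM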
EBV LMP1 NFkB = reduces LMP1-driven NF-kappaB luciferase signal. LMP1-induced NF-kappaB luciferase reporter cells, luminescence. inhibition, % at 12.5 µM. 350,000 compounds, 0.69% hits; in the data active means inhibition above about 41%
Hits are given with their value; - = inactive; . = not tested or not shown.

SMILES | CF NFkB inh | Shn3 inh set2 | KKLEB tox | Peg3 prom inh | HIF-2a block | EBV LMP1 NFkB
CC1CCC(N2CCN(C(=O)COc3ccccc3)CC2)CC1 (stereo not drawn) | - | - | - | - | - | -
COc1cc(C(=O)N/N=C/C23CC[C@@H](O)CC2(O)CC[C@@H]2[C@@H]3CCC3(C)C(C4=CC(=O)OC4)CCC23O)ccc1O (stereo partly drawn) | - | - | - | - | - | -
CCN1C(=O)/C(=C/c2ccc(N(CC)CC)cc2OC)C(=O)NC1=S | - | - | - | 90 | - | -
CN(C)c1ccc(/C=C/C=C/c2sc3ccccc3[n+]2C)cc1 | - | . | - | - | - | -
CCOP(=O)(OCC)c1ccc(O)cc1 | - | - | - | - | - | -
O=c1[nH]c(=O)n(C2CCCCC2)c(O)c1/C=C/C=Nc1ccccc1 | - | - | - | - | - | -
CN=C1CN(O)C(c2ccccc2)=c2cc(Cl)ccc2=N1 | - | - | - | - | - | -
Cc1cc(Oc2ccc(C(F)(F)F)cc2[N+](=O)[O-])c2c3c(c(=O)oc2c1)CCCC3 | - | - | - | - | - | -
CCN(CC)c1ccc(/C=C/[N+](=O)[O-])cc1 | - | - | - | - | - | -
CCn1c(O)c(C=NCCN2CCOCC2)c(=O)n(CC)c1=S | 54 | - | - | - | - | -
COc1cc2c(c(OC)c1OC)-c1ccc(C(=O)O)cc1[C@@H](NC(C)=O)CC2 | - | - | - | - | - | -
CC12CC[C@H]3[C@@H](CCC4(O)C[C@H](O)CCC34/C=N/NC(=O)c3ccc(O)cc3)C1(O)CCC2C1=CC(=O)OC1 (stereo partly drawn) | - | . | - | - | - | -
COC(=O)C1=C(c2ccc(OCc3ccccc3)cc2)C[C@@H]2CC[C@H]1N2C(=O)NCCN1CCOCC1 | - | - | - | - | - | -
Cc1nc2sccc2c(=O)n1-c1ccccc1Cl | - | - | - | - | - | -
COc1ccccc1N1C(=O)NC(=O)C(CCc2ccncc2)(CCc2ccncc2)C1=O | - | - | - | - | - | -
CCCc1nc2ccc(Br)cc2c(=O)n1-c1ccc([N+](=O)[O-])c(C(F)(F)F)c1 | - | 93 | - | 55 | - | 44
S=C(NCCc1ccccc1)N1Cc2ccc(Br)cc2-n2nncc2C1 | - | - | - | 51 | - | .
CC(=O)OC1CC(OC2C(O)CC(OC3C(O)CC(OC4CCC5(C)C(CCC6C5CCC5(C)C(C7=CC(=O)OC7)CCC65O)C4)OC3C)OC2C)OC(C)C1OC1OC(CO)C(O)C(O)C1O (stereo not drawn) | 82 | - | -58 | 107 | 82 | 76
N#CC(C#N)=NNc1ccc(-n2ccc(C(F)(F)F)n2)cc1 | 79 | . | - | - | - | 60
CNP(=S)(NC)OCCOc1ccc(OC)cc1 | - | - | - | - | - | -
O=[N+]([O-])/C=C/c1c(Cl)cccc1Cl | 57 | - | - | 92 | - | -
CC[C@H]1CN2CCC1C[C@H]2[C@H](O)c1ccnc2ccc(OC)cc12 (stereo partly drawn) | - | - | - | - | - | 69
O=C(Nc1cccc(OC(=O)N2CCCCC2)c1)N1CCCCC1 | - | - | - | - | - | -
CC12CCCCC1=NC(c1ccc(Br)cc1)N2O (stereo not drawn) | - | - | - | - | - | -
Cn1cccc1CNCCc1ccccc1F | - | - | - | - | - | -
SMILES | CF NFkB inh | Shn3 inh set2 | KKLEB tox | Peg3 prom inh | HIF-2a block | EBV LMP1 NFkB
Cc1ccc(/C=C2\C(=O)NC(=S)N(c3ccccc3F)C2=O)s1 | 84 | - | - | 108 | 95 | -
CN(CC(=O)Nc1ccccc1-c1ccccc1)C1CCCCC1 | - | - | - | - | - | -
O=[N+]([O-])c1ccc(CN2CC=C(c3ccccc3)CC2)cc1 | - | - | - | - | - | 43
O=C1NC(=O)N(c2ccccc2)C(=O)/C1=C/c1ccc(Sc2ccccc2)o1 | - | - | - | 50 | - | -
CC[n+]1c(/C=C/N(C)c2ccccc2)sc2ccc(Cl)cc21 | - | 92 | - | - | - | -
COc1ccc(C2N(c3cc(C)on3)C(=O)C3CCCN32)cc1 (stereo not drawn) | - | - | - | - | - | -
COc1cc2c(cc1OC)-c1c3c(cc4c1[C@@H](C2)N(C)CC4)OCO3 | - | - | - | 61 | - | -
CCOC(=O)[C@]12Cc3ccccc3[C@H]1N(C(C)C)C(=O)c1cc(OC)ccc12 | . | . | . | . | - | .
CN1[C@@H]2CC[C@H]1CC(OC(=O)C1C=Nc3ccccc31)C2 (stereo partly drawn) | - | - | - | - | - | 82
O=P1(N(CCCl)CCCl)NCCCO1 (stereo not drawn) | - | - | - | - | - | 85
O=C1NC(=O)N(Cc2ccccc2)C(=O)/C1=C/C=C/c1ccco1 | 87 | - | - | - | - | -
O=c1[nH]cc(COCC(F)(F)C(F)(F)C(F)(F)F)c(=O)[nH]1 | - | - | - | - | - | -
C[N+](C)(C)CC1CCCC(C[N+](C)(C)C)C1=O (stereo not drawn) | - | - | - | 83 | - | -
c1ccc(C2NCCc3[nH]cnc32)cc1 (stereo not drawn) | - | - | - | - | - | -
Cc1ccc(/C=C2\C(=O)NC(=S)N(c3ccc(F)cc3)C2=O)s1 | - | - | - | 107 | - | -
C[C@H]1CC[C@@]2(C)[C@@H](CC[C@@H]3[C@@H]2CC[C@]2(C)[C@@H](O)CC[C@@H]32)C1 | - | - | - | - | - | -
CCCCCn1c(=O)c(C(=O)Nc2nc3ccccc3[nH]2)c(O)c2ccccc21 | - | - | -52 | - | - | -
C[C@]12CC[C@@H](O)CC1=CCC1C2CC[C@@]2(C)C1C[C@@H](F)[C@@H]2O (stereo partly drawn) | - | - | - | - | - | -
COc1ccc(CCNCc2cccn2C)cc1 | - | - | - | - | - | 69
COc1cc(C(=O)Nc2ccc(Br)cc2C(=O)c2ccccc2Cl)cc(OC)c1OC | - | - | -50 | - | - | -
CCn1c(O)c(C=Nc2ccc(N3CCOCC3)cc2)c(=O)n(CC)c1=S | 57 | - | - | - | - | -
Cc1ccccc1C(=O)N1Cc2cnnn2-c2ccccc2C1C#N (stereo not drawn) | - | - | - | - | - | -
Cc1nn(Cc2ccc(Cl)cc2Cl)c(Cl)c1C(=O)Nc1ccc(OC(F)F)cc1 | - | - | - | - | - | -
COc1ccc(OC(=O)N(C)C[C@H]2OCc3cnnn3CCCC(=O)N([C@@H](C)CO)C[C@H]2C)cc1 | - | - | - | - | - | -
CN1CCN(c2ccc([N+](=O)[O-])c(NCC3CCCO3)c2)CC1 (stereo not drawn) | - | - | - | - | - | -
